# Paper PMC5540273 (PLoS ONE, 2017)
# How the values were obtained:
# Details in all cases: concentration: 1 μM, replicates: in singlicate; n = 1
# CDKL5 = system: CDKL5
# CHEK1 = system: CHEK1
# CHEK2 = system: CHEK2
# CIT = system: CIT
# CLK1 = system: CLK1
# CLK2 = system: CLK2
# CLK3 = system: CLK3
# CLK4 = system: CLK4
# CSF1R-autoinhibited = system: CSF1R-autoinhibited
# CSF1R = system: CSF1R
# CSK = system: CSK
# CSNK1A1L = system: CSNK1A1L
# CSNK1A1 = system: CSNK1A1
# CSNK1D = system: CSNK1D
# CSNK1E = system: CSNK1E
# CSNK1G1 = system: CSNK1G1
# CSNK1G2 = system: CSNK1G2
# CSNK1G3 = system: CSNK1G3
# CSNK2A1 = system: CSNK2A1
# CSNK2A2 = system: CSNK2A2
# 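Note: KINOMEscan kinase panel screen.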
SMILES,%Inh (CDKL5) [%],%Inh (CHEK1) [%],%Inh (CHEK2) [%],%Inh (CIT) [%],%Inh (CLK1) [%],%Inh (CLK2) [%],%Inh (CLK3) [%],%Inh (CLK4) [%],%Inh (CSF1R-autoinhibited) [%],%Inh (CSF1R) [%],%Inh (CSK) [%],%Inh (CSNK1A1L) [%],%Inh (CSNK1A1) [%],%Inh (CSNK1D) [%],%Inh (CSNK1E) [%],%Inh (CSNK1G1) [%],%Inh (CSNK1G2) [%],%Inh (CSNK1G3) [%],%Inh (CSNK2A1) [%],%Inh (CSNK2A2) [%]
Cc1ccc(NC(=O)c2ccc(Cl)cc2)cc1-c1ccc(C(=O)Nc2ccncc2)cc1 [GSK1398467],0,16,0,69,3,100,0,15,0,97.1,0,14,0,18,11,8,9,22,0,0
CNc1cc(-c2ccc3c(N)n[nH]c3c2)nc(N)n1 [GSK2224810],0,0,84,9,90.2,80,18,89,5,3,4,0,8,9,12,7,0,28,19,22
CNC(=O)c1ccc(C)c(-n2c(C)cc(OCc3ccc(F)cc3F)c(Br)c2=O)c1,0,0,0,0,11,0,0,0,0,0,0,0,4,0,6,0,0,25,0,0
CN1c2ccc(-c3ccc(C(N)=O)cc3)cc2-c2[nH]ncc2S1(=O)=O,0,0,49,0,25,70,0,15,17,0,0,0,3,1,1,0,0,0,0,1
CC(C)c1ccc(O)cc1Nc1ccnc2ccc(C(F)(F)F)cc12 [GW482059],0,14,0,25,14,4,0,32,0,0,0,11,0,0,0,0,0,9,7,0
NS(=O)(=O)c1cccc(N/C=C2\C(=O)Nc3ccc(S(=O)(=O)Cc4c(Cl)cccc4Cl)cc32)c1 [GSK398099],0,6,0,22,43,33,4,0,0,3,0,11,0,12,18,12,0,28,0,19
Nc1nccc(-c2c(-c3ccc(F)cc3)ncn2C2CCN(Cc3ccccc3)CC2)n1 [SB-219980],2,0,8,97.6,0,6,0,0,15,0,0,49,95.1,94.1,99.4,0,0,0,0,6
Cn1cncc1-c1cc2c(Nc3ccc(OCc4ccccc4)cc3)ncnc2cn1 [GW281179],1,2,0,6,17,0,0,14,0,0,4,4,0,19,24,9,0,24,0,9
Cc1ccc(NC(=O)Nc2ccc(Cl)cc2)cc1-c1ccc(C(=O)Nc2ccncc2)cc1 [GSK1398472],0,19,0,89,32,0,14,42,4,87,0,1,0,6,26,2,7,36,0,0
CCCCc1nn2ncccc2c1-c1ccnc(NC2CC2)n1 [GW684374],0,0,3,25,40,26,90.7,0,0,7,2,0,18,90.1,92.4,0,0,25,0,5
FC(F)(F)c1ccccc1-c1cc(-c2c[nH]nc2-c2ccccn2)ccn1 [GW679396],0,99.9,0,41,8,1,0,21,0,0,0,3,0,36,23,16,0,24,7,17
COc1ccc(Nc2nccc(N3CCC(NC(=O)C(C)c4ccc(Cl)cc4)CC3)n2)cc1 (centres unmarked) [GSK1379812],100,0,0,9,13,11,0,9,0,0,0,0,0,18,35,7,0,19,0,21
CC[C@@H]1CO[C@H](C(=O)Nc2ccccc2)CN1c1cc(-c2ccc3c(N)n[nH]c3c2)nc(NC)n1 [GSK2376236],0,2,29,98.5,37,0,7,0,0,12,0,4,0,39,42,7,31,39,12,10
COC(=O)c1cccc(NC(=O)NC2CCN(c3ccnc(Nc4ccc(F)cc4)n3)C2)c1 (centres unmarked) [GSK1379725],7,0,0,12,10,0,0,10,0,2,0,3,0,21,7,0,0,9,0,0
c1ccc(-c2ccnc3[nH]ccc23)cc1 [SB-693578],9,12,0,3,12,8,29,5,47,8,0,20,0,1,42,90.3,0,5,0,0
Cn1cnc2c(N)ncnc21 [SKF-97623],0,0,24,1,6,0,2,0,41,0,0,22,1,0,8,0,70,0,0,0

SMILES,%Inh (CDKL5) [%],%Inh (CHEK1) [%],%Inh (CHEK2) [%],%Inh (CIT) [%],%Inh (CLK1) [%],%Inh (CLK2) [%],%Inh (CLK3) [%],%Inh (CLK4) [%],%Inh (CSF1R-autoinhibited) [%],%Inh (CSF1R) [%],%Inh (CSK) [%],%Inh (CSNK1A1L) [%],%Inh (CSNK1A1) [%],%Inh (CSNK1D) [%],%Inh (CSNK1E) [%],%Inh (CSNK1G1) [%],%Inh (CSNK1G2) [%],%Inh (CSNK1G3) [%],%Inh (CSNK2A1) [%],%Inh (CSNK2A2) [%]
Cl.Cl.Cl.N#Cc1ccc(CCNc2nccc(-c3cccc(CN4CCNCC4)c3)n2)cc1 [GSK2137462],0,0,0,82,17,23,0,15,0,8,15,2,0,23,55,13,0,14,20,30
COc1cc2ncnc(Nc3cccc(Br)c3)c2cc1OC.Cl [GI230329],0,0,54,53,31,0,0,15,44,4,0,10,0,0,31,12,0,26,8,0
CS(=O)(=O)CCNCc1nc(-c2ccc3ncnc(Nc4ccc5c(cnn5Cc5ccccc5)c4)c3c2)cs1.Cl.Cl [GW569716],14,0,57,34,24,0,1,5,39,0,0,0,0,2,21,1,0,3,0,37
CC(=O)c1cccc(NC(=O)NC2CCN(c3ccnc(Nc4ccc(F)cc4)n3)C2)c1 (centres unmarked) [GSK1379710],0,10,33,29,24,3,14,0,33,18,5,0,0,27,18,12,0,25,16,15
Cc1nccc(-c2c(-c3ccc(F)cc3)ncn2CCCN2CCOCC2)n1.Cl [SB-282975],0,7,14,21,21,5,18,0,0,0,0,21,51,95.6,88,4,6,2,1,9
COC(=O)c1cccc(NC(=O)NC2CCN(c3ccnc(Nc4ccc(OC)cc4)n3)C2)c1 (centres unmarked) [GSK1379746],0,0,0,0,21,100,0,24,28,0,0,0,0,21,35,0,0,26,0,0
CSc1ccc(-c2nc3n(c2-c2ccncc2)CCC3)cc1 [SKF-105561],6,0,0,11,5,0,13,3,3,40,0,5,5,6,7,0,0,1,8,0
Cc1ccccc1Cn1ccn2c(=O)cc(N3CCOCC3)nc12 [GSK2269905],3,0,0,3,48,0,28,30,0,26,0,0,0,4,28,0,0,22,0,0
Cc1ccc(NC(=O)Nc2ccccc2F)cc1-c1ccc(C(=O)Nc2ccncc2)cc1 [GSK1398477],18,5,0,89,16,0,3,40,0,85,0,20,0,12,16,18,32,28,19,18
COc1ccc(CSc2nnc(-c3ccc4c(c3)CCO4)o2)cc1,0,0,0,0,64,28,0,81,10,0,0,3,0,0,0,0,0,0,0,0
Cc1c(Cn2c3ccccc3n3c(=O)cc(N4CCOCC4)nc23)cccc1C(F)(F)F [GSK2306394],0,12,0,30,18,11,0,20,0,0,0,0,19,10,12,9,43,17,6,14
CNc1nc(-c2ccc3c(N)n[nH]c3c2)cc(N2C[C@@H](C(=O)Nc3ccccc3)CC[C@H]2C)n1 [GSK2298859],1,0,11,89,33,68,6,43,0,2,0,6,0,15,36,16,0,28,2,3
COc1ccc(Nc2nccc(N3CCC(NC(=O)C(C)c4ccc(Cl)cc4)C3)n2)cc1 (centres unmarked) [GSK1379735],9,26,0,26,16,13,0,8,8,27,0,1,10,0,11,0,0,23,12,14
Cc1ccc(NC(=O)Nc2ccccc2)cc1-c1ccc(C(=O)Nc2ccncc2)cc1 [GSK1398471],11,0,0,93,20,0,7,14,0,84,2,0,0,13,24,11,13,29,6,7
Cc1cccc2c(-c3ccncn3)c(-c3ccc(F)cc3)nn12 [GW515532],0,5,0,82,99.9,0,100,22,0,0,0,0,50,81,100,14,0,99.9,1,0
